According to the supplement of paper PMC13380429:
Values without a mark were called inactive.

These molecules were tested on Vero E6 infected with SARS-CoV-2 (assay: inhibition of SARS-CoV-2 cytopathic effect; higher = more antiviral protection, active = above 15). Conditions: 100 nM; 48 h.

**Q.** For `CN1C2C=C(c3sccc3Br)CC1CC2` (centres undefined), which “inhibition of SARS-CoV-2 cytopathic effect” value (“inhibition” for short) is on record?
**A.** -0.99%

**Q.** `O=C(Cc1ccc(Cl)c(Cl)c1)N1CCCC[C@@H]1CN1CCCC1` was tested. Which “inhibition” value did it give?
**A.** 1.57%

**Q.** With `CCOC(=O)N1CCC(=C2c3ccc(Cl)cc3CCc3cccnc32)CC1` [loratadine] as the molecule, how does the “inhibition” value read?
**A.** 0.11%

**Q.** `NS(=O)(=O)c1ccc(-n2nc(C(F)(F)F)cc2-c2ccc(Cl)cc2)cc1` was tested. Which “inhibition” value did it give?
**A.** -2.22%

**Q.** With `CC(C)OC(=O)C(C)(C)Oc1ccc(C(=O)c2ccc(Cl)cc2)cc1` [fenofibrate] as the molecule, how does the “inhibition” value read?
**A.** 3.28%

**Q.** `COC(=O)C1=C(C)NC(C)=C([N+](=O)[O-])[C@@H]1c1ccccc1C(F)(F)F` (racemic) was tested. Which “inhibition” value did it give?
**A.** -1.34%

**Q.** `Nc1cc(Cl)c(N=C2NCCN2)c(Cl)c1` [apraclonidine] was tested. Which “inhibition” value did it give?
**A.** -1.3%

**Q.** How did the “inhibition” value turn out when `N[C@@H](Cc1cc(-c2ccc(Cl)cc2Cl)cc(CP(=O)(O)O)c1O)C(=O)O` was run?
**A.** 2.7%

**Q.** How did the “inhibition” value turn out when `COc1cc(N)c(Cl)cc1C(=O)OCCN1CCCCC1` was run?
**A.** 1.8%

**Q.** For `O=C1C=C2C=C[C@@H]3C[C@@]2(O1)[C@H]1CCCCN31` [securinine], which “inhibition” value is on record?
**A.** 2.11%

**Q.** With `CN1CCN(CCCN2c3ccccc3Sc3ccc(Cl)cc32)CC1` [prochlorperazine] as the molecule, how does the “inhibition” value read?
**A.** 0.48%

**Q.** For `Nc1cccc2c(=O)[nH][nH]c(=O)c12` [monosodium-alpha-luminol], which “inhibition” value is on record?
**A.** -1.27%

**Q.** `Cc1c(O)c(=O)n(-c2ccccc2)n1C` [4-hydroxy-phenazone] was tested. Which “inhibition” value did it give?
**A.** 4.58%

**Q.** With `CCn1cc(-c2cccc(C(F)(F)F)c2)c2sc(C(=N)NC3CCS(=O)(=O)CC3)cc2c1=O` as the molecule, how does the “inhibition” value read?
**A.** 1.38%
